The record followed here is the antibiotic and cytotoxicity screens of Wong et al. (2023).

In all, about 39,000 compounds went through this assay and about 3,300 (8.5%) were called active. The sample holds actives, similar compounds and a random draw of the others, so the mix is not that of the screen.

This assay deals with HepG2. Nature of the assay: cytotoxicity call (relative viability < 0.9). Particulars: 10 µM.
`c1ccc(-n2ncc3c2ncn2nnnc32)cc1`: the cytotoxicity call was “inactive”.

Regarding `COc1ccc(S(=O)(=O)Nc2ccc3c(c2)CC(=O)N([C@@H](C)CO)C[C@H](C)[C@H](CN(C)Cc2ccc(Oc4ccccc4)cc2)O3)cc1`, the cytotoxicity call is “inactive”.

In the case of `C[C@H]1CN([C@@H](C)CO)C(=O)Cc2cc(NC(=O)Nc3cccc4ccccc34)ccc2O[C@H]1CN(C)C(=O)Nc1ccc2c(c1)OCO2`, the cytotoxicity call was “inactive”.

In the case of `CO[C@H](CN(C)C(=O)Nc1ccc(C(F)(F)F)cc1)[C@@H](C)CN(Cc1ccccc1Cl)[C@@H](C)CO`, the cytotoxicity call is “inactive”.

As to `Cc1ccc(S(=O)(=O)N(C)C[C@H]2OCCCC[C@@H](C)Oc3ccc(NC(=O)NC4CCCCC4)cc3C(=O)N([C@@H](C)CO)C[C@@H]2C)cc1`, the cytotoxicity call was “active”.

With `C[C@@H]1CCCCO[C@@H](CN(C)Cc2ccc(C(F)(F)F)cc2)[C@H](C)CN([C@H](C)CO)C(=O)c2cc(NC(=O)Nc3ccc(F)cc3)ccc2O1`, the cytotoxicity call was “inactive”.

For `C[C@H](CO)N1C[C@H](C)[C@H](CN(C)S(=O)(=O)c2ccc(-c3ccccc3)cc2)OCc2cn(nn2)CCCC1=O`, the cytotoxicity call was “inactive”.

In the case of `COc1ccc(CN(C)C[C@@H]2OCCCC[C@H](C)Oc3ccc(NS(=O)(=O)c4ccc(OC)cc4)cc3C(=O)N([C@@H](C)CO)C[C@@H]2C)cc1`, the cytotoxicity call was “active”.

Take `COc1ccc(CN(C)C[C@@H]2Oc3ccc(NC(=O)CCN4CCOCC4)cc3C(=O)N([C@@H](C)CO)C[C@H]2C)cc1`: the cytotoxicity call was “inactive”.

With `C[C@@H]1CN([C@H](C)CO)C(=O)c2cc(NC(=O)CCCN(C)C)ccc2O[C@@H](C)CCCCO[C@H]1CN(C)CC1CCCCC1`, the cytotoxicity call is “inactive”.

For `C[C@H](CO)N1C[C@H](C)[C@@H](CN(C)C)OCCCC[C@H](C)Oc2ccc(NC(=O)Nc3cccc4ccccc34)cc2C1=O`, the cytotoxicity call was “inactive”.

Consider `Cc1noc(C)c1NC(=O)N(C)C[C@H]1Oc2c(NS(C)(=O)=O)cccc2C(=O)N([C@@H](C)CO)C[C@H]1C`, for which the cytotoxicity call is “inactive”.

For `O=C(/C=N/O)NCc1ccccn1`, the cytotoxicity call is “active”.

Turning to `COc1ccc(NC(=O)Cn2c(=O)c3c(OC)ccnc3n(C)c2=O)c(OC)c1`, the cytotoxicity call was “inactive”.

On to `Cc1noc(C)c1S(=O)(=O)Nc1ccc2c(c1)C(=O)N([C@H](C)CO)C[C@H](C)[C@@H](CN(C)S(=O)(=O)c1ccc(Cl)cc1)O2`, for which the cytotoxicity call is “inactive”.

As to `O=c1cn[nH]c(NC2CCCC2)n1`, the cytotoxicity call was “inactive”.

In the case of `C[C@H]1[C@H](NC(=O)/C(=N\OC(C)(C)C(=O)O)c2csc(N)n2)C(=O)N1S(=O)(=O)O`, the cytotoxicity call is “inactive”.

Regarding `C[C@@H]1CN([C@@H](C)CO)C(=O)c2cc(NC(=O)Cc3ccccc3)ccc2O[C@@H](C)CCCCO[C@@H]1CN(C)C(=O)C1CCCCC1`, the cytotoxicity call was “inactive”.

Consider `Cc1ccc(S(=O)(=O)Nc2ccc3c(c2)C(=O)N([C@@H](C)CO)C[C@@H](C)[C@@H](CN(C)C(=O)NC2CCCCC2)OCCCC[C@@H](C)O3)cc1`, for which the cytotoxicity call is “inactive”.

Consider `CO[C@@H]1CN(C)C(=O)c2ccc(NC(=O)C3CC3)cc2OC[C@@H](C)N(C(=O)C2CCOCC2)C[C@@H]1C`, for which the cytotoxicity call is “inactive”.

Consider `C[C@@H]1CCCCO[C@H](CN(C)Cc2ccncc2)[C@H](C)CN([C@@H](C)CO)C(=O)c2cc(NC(=O)Nc3ccc(C(F)(F)F)cc3)ccc2O1`, for which the cytotoxicity call is “active”.

Regarding `NC[C@H]1OB(O)c2c(OCCO)ccc(Cl)c21`, the cytotoxicity call was “inactive”.

As for `C[C@@H]1CCCCO[C@@H](CN(C)Cc2ccc(Cl)c(Cl)c2)[C@H](C)CN([C@@H](C)CO)C(=O)c2cc(NC(=O)CCC(F)(F)F)ccc2O1`, the cytotoxicity call is “inactive”.

In the case of `Cc1ccc(S(=O)(=O)N(C)C[C@@H]2OCCCC[C@H](C)Oc3ccc(NC(=O)NC4CCCCC4)cc3C(=O)N([C@@H](C)CO)C[C@H]2C)cc1`, the cytotoxicity call was “active”.

Consider `C[C@H](CO)N1C[C@H](C)[C@H](CN(C)S(=O)(=O)c2ccc(Cl)cc2)Oc2ccc(NC(=O)CCN3CCOCC3)cc2C1=O`, for which the cytotoxicity call is “inactive”.

Regarding `C[C@H](CO)N1C[C@H](C)[C@@H](CN(C)C(=O)c2cnccn2)Oc2ncc(C#Cc3ccccn3)cc2C1=O`, the cytotoxicity call was “inactive”.

Consider `COc1ccc(CN(C)C[C@H]2Oc3ccc(NC(=O)Nc4cccc5ccccc45)cc3C(=O)N([C@@H](C)CO)C[C@H]2C)cc1`, for which the cytotoxicity call is “inactive”.

As to `Cc1ccc(Cc2nc(-c3ccc(Cl)cc3)cs2)cc1`, the cytotoxicity call is “active”.

In the case of `Nc1nc(F)nc2c1ncn2[C@@H]1O[C@H](COP(=O)(O)O)[C@@H](O)[C@@H]1O`, the cytotoxicity call was “inactive”.

As for `C[C@@H]1CCCCO[C@H](CN(C)Cc2ccc(C(F)(F)F)cc2)[C@H](C)CN([C@H](C)CO)C(=O)c2cc(NS(=O)(=O)c3ccccc3)ccc2O1`, the cytotoxicity call was “inactive”.

For `C[C@@H]1CN([C@H](C)CO)C(=O)c2cccc(NC(=O)Nc3ccccc3)c2O[C@H]1CN(C)Cc1ccc(C(F)(F)F)cc1`, the cytotoxicity call was “active”.

In the case of `Cc1ccc(S(=O)(=O)N(C)C[C@H]2Oc3cc(Br)ccc3S(=O)(=O)N([C@@H](C)CO)C[C@H]2C)cc1`, the cytotoxicity call is “inactive”.

Take `CCCCCCCCCCCCC[N+](C)(C)Cc1ccccc1`: the cytotoxicity call is “active”.

With `C[C@@H]1CN([C@H](C)CO)C(=O)c2cc(C#Cc3ccccc3)cnc2O[C@@H]1CN(C)C(=O)CCN1CCCCC1`, the cytotoxicity call is “inactive”.

For the compound `CN1C2CCC1CC(OC(=O)c1c[nH]c3ccccc13)C2.Cl` (configuration not stated), the cytotoxicity call is “inactive”.

As for `Cc1ccc(S(=O)(=O)Nc2ccc3c(c2)C(=O)N([C@@H](C)CO)C[C@H](C)[C@H](CN(C)Cc2ccc4c(c2)OCO4)OCCCC[C@H](C)O3)cc1`, the cytotoxicity call was “inactive”.

As for `COc1ccc(S(=O)(=O)Nc2cccc3c2O[C@@H](CN(C)C(=O)Nc2c(C)noc2C)[C@H](C)CN([C@@H](C)CO)C3=O)cc1`, the cytotoxicity call is “inactive”.

As to `O=c1[nH]c(=O)c2[nH]c(=O)[nH]c2[nH]1`, the cytotoxicity call is “inactive”.

Regarding `COc1ccc(C#Cc2ccc3c(c2)O[C@H](CN(C)S(=O)(=O)c2ccccc2F)[C@@H](C)CN([C@H](C)CO)S3(=O)=O)cc1`, the cytotoxicity call is “inactive”.

With `COc1ccccc1CN1C(=O)c2ccccc2[C@](Cc2ccccc2I)(C(=O)NCCN2CCOCC2)[C@@H]1c1ccc(CO)cc1`, the cytotoxicity call is “inactive”.
